The text below walks through data of the supplement of paper PMC8728848.

Holding throughout (experiment): glycan array binding signal (z-score within array); higher = stronger binding
Conditions in all cases: glycan notation: IUPAC condensed, linker removed

For assay [1], the target named is GlcNAc(b1-3)Gal(b1-4)GlcNAc(b1-2)[GlcNAc(b1-3)Gal(b1-4)GlcNAc(b1-6)]Man(a1-6)[GlcNAc(b1-3)Gal(b1-4)GlcNAc(b1-2)Man(a1-3)]Man(b1-4)GlcNAc(b1-4)GlcNAc. In a few lines: (§1)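 The Consortium for Functional Glycomics database supplied 3228 glycan arrays, of which those lacking an available protein sequence were dropped. The binding signal, a within-array Z-score, was averaged across arrays of the same protein sequence and across linkers. Negative scores can be read as non-binding.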

Assay [2] deals with GlcNAc(b1-3)Gal(b1-4)GlcNAc(b1-3)Gal(b1-4)GlcNAc(b1-2)Man(a1-3)[GlcNAc(b1-3)Gal(b1-4)GlcNAc(b1-3)Gal(b1-4)GlcNAc(b1-2)Man(a1-6)]Man(b1-4)GlcNAc(b1-4)GlcNAc. A digest of the protocol:
as §1

For assay [3], the target named is GlcNAc(b1-3)Gal(b1-4)GlcNAc(b1-3)Gal(b1-4)GlcNAc(b1-3)Gal(b1-4)GlcNAc(b1-3)Gal(b1-4)GlcNAc(b1-2)[GlcNAc(b1-3)Gal(b1-4)GlcNAc(b1-3)Gal(b1-4)GlcNAc(b1-3)Gal(b1-4)GlcNAc(b1-3)Gal(b1-4)GlcNAc(b1-6)]Man(a1-6)[GlcNAc(b1-3)Gal(b1-4)GlcNAc(b1-3)Gal(b1-4)GlcNAc(b1-3)Gal(b1-4)GlcNAc(b1-3)Gal(b1-4)GlcNAc(b1-2)Man(a1-3)]Man(b1-4)GlcNAc(b1-4)[Fuc(a1-6)]GlcNAc. A digest of the protocol:
as §1

Assay [4] deals with GlcNAc(b1-6)GalNAc. A digest of the protocol: as §1
Assay [5] addresses Neu5Ac(a2-3)Gal(b1-3)GlcNAc(b1-2)Man(a1-3)[Neu5Ac(a2-3)Gal(b1-3)GlcNAc(b1-2)Man(a1-6)]Man(b1-4)GlcNAc(b1-4)GlcNAc. In a few lines: as §1
The target in assay [6] is Neu5Ac(a2-3)Gal(b1-3)[Fuc(a1-4)]GlcNAc(b1-3)Gal(b1-3)[Fuc(a1-4)]GlcNAc. A digest of the protocol:
as §1

The target of assay [7] is Neu5Ac(a2-3)Gal(b1-4)GlcNAc(b1-2)Man(a1-3)[Neu5Ac(a2-3)Gal(b1-4)GlcNAc(b1-2)Man(a1-6)]Man(b1-4)GlcNAc(b1-4)[Fuc(a1-6)]GlcNAc. In a few lines:
as §1

For assay [8], the target named is Neu5Ac(a2-3)Gal(b1-4)GlcNAc(b1-2)[Neu5Ac(a2-3)Gal(b1-4)GlcNAc(b1-6)]Man(a1-6)[Neu5Ac(a2-3)Gal(b1-4)GlcNAc(b1-2)Man(a1-3)][GlcNAc(b1-4)]Man(b1-4)GlcNAc(b1-4)GlcNAc. A digest of the protocol: as §1
The target of assay [9] is Neu5Ac(a2-3)Gal(b1-4)[Fuc(a1-3)]GlcNAc(b1-3)Gal. In a few lines: as §1
Assay [10] addresses Neu5Ac(a2-3)Gal(b1-4)[Fuc(a1-3)]GlcNAc6S. A digest of the protocol:
as §1

Assay [11] deals with Neu5Ac(a2-3)[GalNAc(b1-4)]Gal(b1-4)GlcNAc. A digest of the protocol: as §1
For assay [12], the target named is Neu5Ac(a2-6)Gal. In a few lines:
as §1

Assay [13] has as its target Neu5Ac(a2-6)Gal(b1-4)GlcNAc(b1-2)Man(a1-3)[Neu5Ac(a2-3)Gal(b1-4)GlcNAc(b1-2)Man(a1-6)]Man(b1-4)GlcNAc(b1-4)GlcNAc. In a few lines: as §1
For assay [14], the target named is Neu5Ac(a2-6)Gal(b1-4)GlcNAc(b1-2)Man(a1-6)[Gal(b1-4)GlcNAc(b1-2)Man(a1-3)]Man(b1-4)GlcNAc(b1-4)GlcNAc. In a few lines: as §1
The target in assay [15] is Neu5Ac(a2-6)Gal(b1-4)GlcNAc(b1-3)Gal(b1-4)GlcNAc(b1-3)Gal(b1-4)GlcNAc(b1-2)Man(a1-3)[Neu5Ac(a2-6)Gal(b1-4)GlcNAc(b1-3)Gal(b1-4)GlcNAc(b1-3)Gal(b1-4)GlcNAc(b1-2)Man(a1-6)]GalNAc. In a few lines: as §1
Assay [16] deals with Neu5Ac(a2-6)Gal(b1-4)GlcNAc(b1-6)GalNAc. A digest of the protocol: as §1
The target of assay [17] is Neu5Ac(a2-8)Neu5Ac(a2-3)Gal(b1-3)GalNAc(b1-4)[Neu5Ac(a2-3)]Gal(b1-4)Glc. A digest of the protocol:
as §1

For assay [18], the target named is Neu5Ac(a2-8)Neu5Ac(a2-3)Gal(b1-4)GlcNAc. In a few lines: as §1
Assay [19] addresses Neu5Ac(a2-8)Neu5Ac(a2-3)[Gal(b1-3)GalNAc(b1-4)]Gal(b1-4)Glc. A digest of the protocol: as §1
For assay [20], the target named is Neu5Gc(a2-3)Gal(b1-4)[Fuc(a1-3)]GlcNAc. In a few lines:
as §1

Assay [21] concerns the target Neu5Gc(a2-8)Neu5Gc(a2-3)Gal(b1-4)GlcNAc(b1-3)Gal(b1-4)GlcNAc. In a few lines: as §1

Shown is part of a subset that was picked to be rich in the strongest signals.

B1: Erv46-EDTA (Saccharomyces cerevisiae), P39727 (protein)
chain: MKFLVNVALVFMVVYISYIYAAAPEHHHHHHDYDIPTTENLYFQGAMDSVVTRPQLVVDRDRHAKLELNMDVTFPSMPCDLVNLDIMDDSGEMQLDILDAGFTMSRLNSEGRPVGDATELHVGGNGDGTAPVNNDPNYCGPCYGAKDQSQNENLAQEEKVCCQDCDAVRSAYLEAGWAFFDGKNIEQCEREGYVSKINEHLNEGCRIKGSAQINRIQGNLHFAPGKPYQNAYGHFHDTSLYDKTSNLNFNHIINHLSFGKPIQSHSKLLGNDKRHGGAVVATSPLDGRQVFPDRNTHFHQFSYFAKIVPTRYEYLDNVVIETAQFSATFHSRPLAGGRDKDHPNTLHVRGGIPGMFVFFEMSPLKVINKEQ
As to B1, the “glycan array binding signal (z-score)” value was 2.9 in assay [1]; 3.36 in assay [2]; 0.589 in assay [3]; -0.565 in [4]; 1.06 in assay [5]; -0.483 in assay [6]. Moreover, the “glycan array binding signal (z-score)” value in assay [7] was 0.11; in [8] it was -0.335; in assay [9], -0.531; in [10], -0.585; in assay [11], 0.122; in assay [12], -0.121. The “glycan array binding signal (z-score)” value was -0.318 in assay [13]; -0.053 in assay [14]; 3.54 in assay [15]; -0.855 in assay [16]; -0.029 in assay [17]; -0.501 in assay [18]. For the same molecule, the “glycan array binding signal (z-score)” value is -0.605 in assay [19], 0.625 in assay [20] and -0.449 in [21].
